High-throughput results deposited in PubChem BioAssay by National Center for Advancing Translational Sciences (NCATS).
This is a sample that favours compounds with a hit; in the whole collection about 21% have one here.
Pf growth 96h: P. falciparum growth inhibition at 96 hour, primary screen for plastid delayed-death inhibitors; 6.9% of 320,000 active; AID 504834; P. falciparum luciferase reporter growth, 96 h; Potency, µM (top dose mostly 28.7 µM), without a hit: at the highest dose activity change, negative = inhibition, usual class: inhibitors; note: potency is the fitted concentration of half-maximal effect; % is set by controls: 0 for no effect and ±100 for the full control effect
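96 h incubation, 37 C, 5% CO2, of luciferase-reporter P. falciparum-infected RBCs (2% hematocrit, 0.05% parasitemia final) with test compounds; endpoint luminescence.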
Shiga inhibitor: inhibitors of Shiga toxin in Vero cells; Vero cells, Shiga toxin protein synthesis inhibition reporter; inhibition, % at 38.7 µM; 9.2% of 290,000 active; in the data active = inhibition mostly above about 28%, no sharp cut-off; inactive = mostly below about 43%; note: 0% is about no effect
CHX counter: affects cycloheximide protein synthesis inhibition readout, counter-screen | cell reporter, cycloheximide protein synthesis inhibition counterscreen | max response, % | 12% of 300,000 active | AID 2314; in the data active = max response mostly above about 13%, no sharp cut-off; inactive = mostly below about 14%; note: read at 38.3 µM for the half of the compounds with a filed dose; 0% is about no effect
NS1 function inh: influenza NS1 inhibition | AID 2326 | Potency, µM (series often up to 46.1 µM), for inactives: at the top dose activity, positive = more growth | 0.4% of 270,000 active; calls by dose curve; note: potency is the fitted concentration of half-maximal effect; actives are rising curves; nearly all actives have a fitted effect of over 50% in size
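Recovery from NS1-induced slow growth read by OD600 in budding yeast switched to galactose assay medium (pH 6.0, -URA) at 1:100 dilution. Compound 23 nl per well; the matching strain lacking NS1 serves as control.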
Pf growth 48h: inhibits P. falciparum growth in the first generation, 48 h | P. falciparum luciferase growth in erythrocytes, 48 h | Potency, µM (series often up to 28.7 µM), for the others: at the top dose activity change, negative = inhibition, most hits filed as inhibitors | 5.9% of 310,000 active; note: potency is the fitted concentration of half-maximal effect; % is set by controls: 0 for no effect and ±100 for the full control effect
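A one-generation exposure of luciferase-tagged malaria parasites in RPMI 1640/Albumax erythrocyte culture, 37 C and 5% CO2. Inhibition is inferred from decreased luminescence after adding detection reagent.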
Sm TGR inh: inhibitors of Schistosoma mansoni thioredoxin glutathione reductase. purified TGR, DTNB reduction, TNB absorbance 405 nm. Potency, µM (doses to about 114 µM), without a hit: at the highest dose activity change, negative = inhibition, most hits filed as inhibitors. 3% of 360,000 active; note: potency is the fitted concentration of half-maximal effect; % is set by controls: 0 for no effect and ±100 for the full control effect; nearly all actives have a fitted effect of over 60% in size
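First, TGR (20 nM dispensed) and NADPH were mixed with compound. Second, a 15 min room-temperature incubation followed. Third, further NADPH and then DTNB were added to start the reaction. Finally, TNB absorbance was monitored kinetically.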
* marks the source's active call; other numbers are inactive results; u = inconclusive; x = no result shown; [ ] = remark or other dose. Unless noted, calls come from the whole dose curve; as a rule, active = well fitted curve in the direction sought with a large enough effect; inconclusive = small, poorly fitted or top-dose-only effect, or another doubt; inactive = no such curve, though single readings can be large; an effect the other way counts as inactive or inconclusive.

SMILES	Pf growth 96h	Shiga inhibitor	CHX counter	NS1 function inh	Pf growth 48h	Sm TGR inh
CCSc1nnc(-c2cccnc2)n1Cc1ccco1	u	-12.7	-2.5	12.2%	-6.2%	35.5µM*
Cc1ccc(NC(=O)C(C)N2CCc3ccccc3C2)cc1 (stereo unspecified)	28.2%	5.1	-2.4	0.6%	23.1%	-1.4%
CCCc1nc2oc3ccccc3c(=O)c2c(=O)n1CCCOC	u	7.1	0.8	0.7%	u	7.1%
CCS(=O)(=O)c1ccccc1C(=O)N(Cc1cccnc1)c1nc2cc(C)c(C)cc2s1	x	x	x	x	x	7.9%
COc1ccc(C2CC(=O)c3ccccc3O2)cc1 (stereo unspecified)	238.7%	25.4	41.4*	-30.5%	301.3%	-7.0%
S=C(Nc1ccc(Cl)cc1)Nc1cccc2cnccc12	11.7µM*	18.6	17.6	-61.6%	u	0.0%
CCOc1ccc(C(NC(=O)CC)c2c(O)ccc3ccccc23)cc1 (stereo unspecified)	u	-9.6	-1.4	24.2%	13.1µM*	1.8%
CCN(CC)S(=O)(=O)c1ccc2c(c1)nc(SCC(=O)N1CCCCCC1)n2-c1ccc(OC)cc1	x	-3.9	-3.3	8.1%	13.1µM*	-5.6%
CCOC(=O)CCC(=O)NCc1ccc2[nH]c(C)cc2c1	u	16.2	-1.8	9.9%	u	50.1µM*
CN(C)C(=S)c1ccccc1	31.1%	2.2	1.9	-1.1%	84.6%	9.0%
COc1ccc(Cl)cc1NC(=O)C1CC(c2c(F)cccc2Cl)=NO1 (stereo unspecified)	-24.3%	2.5	1.5	10.2%	-42.8%	20.6%
CC(C)CC(OC(=O)c1ccco1)C(=O)NC1CCCCC1 (stereo unspecified)	363.5%	17.7	16.6*	1.7%	6.4%	-10.2%
COc1ccccc1-c1ccc(SCc2ccc([N+](=O)[O-])cc2)nn1	u	25.6	23.7	x	u	18.3%
CC(C)c1ccc(NC(=O)c2cc3c(=O)oc4ccccc4c3s2)cc1	x	x	x	x	x	-2.0%
COCc1ccc(C(=O)N2CCCC(CCC(=O)NCc3ccccc3F)C2)o1 (stereo unspecified)	u	8.0	8.8	1.1%	-4.8%	-34.1%
O=C(NCCOc1ccccc1Cl)C(=O)c1c[nH]c2ccccc12	0.0%	33.9	11.6	x	30.7%	-1.1%
COc1ccc(-n2nc3c(c2NC(=O)CCl)CSC3)cc1	u	13.1	11.7	-8.2%	0.738µM*	8.91µM*
Cc1ccc(S(=O)(=O)NCCc2cn3c(C)csc3n2)cc1	x	x	x	x	x	-5.7%
CCN(CC)C(=O)CSc1nnc2nnc3cc(Cl)ccc3n12	7.38µM*	3.0	0.9	-45.9%	4.65µM*	-23.3%
COc1ccc(C(CNC(=O)c2cc(S(=O)(=O)N3CCCC3)ccc2Cl)N2CCCC2)cc1 (stereo unspecified)	9.28µM*	x	x	x	u	-8.4%
CCc1nn2c(=O)c(S(=O)(=O)Nc3ccc(Br)cc3F)c(C)nc2s1	x	x	x	x	x	-3.1%
COc1ccccc1-c1nc2c(c(SCc3ccc(F)cc3Cl)n1)Cc1c(CO)cnc(C)c1O2	x	x	x	x	x	0.2%
C/C(=N/NC(=O)c1ccccn1)c1c[nH]c2ccccc12	114.4%	92.3*	56.0*	2.6%	127.5%	4.4%
COc1ccc(S(=O)(=O)Nc2cc3c4c(oc3c3ccccc23)CCCC4=O)cc1	9.28µM*	-11.3	6.3	5.6%	x	-24.2%
COC(=O)[C@@H](N)CS	-25.8%	1.0	-2.0	-30.6%	10.0%	4.7%
SMILES	Pf growth 96h	Shiga inhibitor	CHX counter	NS1 function inh	Pf growth 48h	Sm TGR inh
O=C(Nc1ccc2c(c1)OCCO2)c1cc2ccccc2o1	-21.2%	87.6*	23.7*	x	247.9%	1.1%
COc1ccc(NC(=O)Cn2c(SCc3c(F)cccc3Cl)nc3ccncc32)cc1OC	x	x	x	x	x	-0.9%
Cc1c(NC(=S)NC(=O)c2ccc(-c3ccc(Cl)cc3)o2)cccc1C(=O)O	13.7%	43.2	17.8	x	3.9%	12.6µM*
O=C(COc1ccccc1F)NNC(=O)c1cccc(-n2cccc2)c1	45.2%	-7.0	-3.0	-7.1%	7.5%	-23.5%
COc1ccc(C2C=C(c3ccccc3)Nc3nnnn32)cc1 (stereo unspecified)	0.0%	53.1*	21.1*	-8.3%	139.5%	-4.8%
C=CCS/C(N)=N\N=C\c1c(O)ccc2ccccc12	66.9%	114.0*	43.6*	-3.5%	69.8%	12.0%
Cc1cccc(N2CCN(C(=O)CN3C(=O)NC(C)(C)C3=O)CC2)c1C	35.8%	73.8*	31.1*	1.7%	62.7%	-0.7%
COc1ccc(-n2c(C)c(C)c3c(NCCCN(C)C)ncnc32)cc1	-14.3%	-14.5	-4.2	-0.1%	-17.8%	-0.6%
O=C(Nc1cnn(Cc2ccc(Cl)c(Cl)c2)c1)C12CC3CC(CC(C3)C1)C2	7.38µM*	9.0	-1.5	17.2%	13.1µM*	1.8%
COc1ccc(C(CNC(=O)c2ccc(S(=O)(=O)N(C)C)cc2)N2CCCC2)cc1 (stereo unspecified)	u	-4.1	4.1	12.8%	10.4µM*	-14.9%
Cc1ccc(C(=O)/C=C/c2cn(CN3CCN(C)CC3)c3ccccc23)cc1	x	85.4*	34.7*	-17.5%	34.9%	22.9%
Fc1ccc(-n2ncc3c(NCCCN4CCOCC4)ncnc32)cc1	x	x	x	x	x	6.6%
O=C(c1cc(Cl)ccc1F)N1CCCC(Nc2ccc3c(c2)OCCO3)C1 (stereo unspecified)	u	-4.3	-1.1	-7.7%	2.3%	-5.9%
CC(C)C(=O)OCC(=O)NCc1ccccc1Cl	2.9%	28.2	29.2*	x	19.2%	19.8%
O=C(Cc1cccs1)NCc1ccco1	x	10.4	-3.2	-2.1%	30.2%	-30.1%
Cn1cc(C2N3CC4(C)CN2CC(C)(C3)C4=O)c2ccccc21 (stereo unspecified)	21.1%	-5.7	1.1	-4.8%	18.2%	0.1%
O=C(CNCCC1=CCCCC1)Nc1ccccc1N1CCCCC1	11.9%	-8.3	-5.2	-31.7%	13.1µM*	4.6%
CCCOc1ccccc1/C=N/Nc1ccnc(=O)[nH]1	-25.4%	3.1	6.2	3.3%	u	-5.0%
Cc1c(C(=O)NC(=S)Nc2ccccc2N2CCCC2)cccc1[N+](=O)[O-]	u	-12.7	0.9	22.9%	14.7µM*	-10.6%
COc1cc(C)ccc1OCc1cc(C(=O)NCc2ccncc2)no1	-9.1%	106.5*	59.4*	-2.8%	-4.5%	-24.6%
O=C(C1CC(c2cccc(Br)c2)=NO1)N1CCc2ccccc2C1 (stereo unspecified)	68.7%	21.4	17.6*	-17.6%	6.1%	9.1%
CN(C)S(=O)(=O)c1ccc(N2CCCC2)c(C(=O)NNC(=O)c2ccc(F)cc2)c1	-29.3%	x	x	x	-20.8%	-4.9%
CC(C)(C)SCCNC(=O)Nc1ccccc1	29.2%	19.0*	21.5*	-6.8%	39.9%	-2.2%
